Results published in the supplement of paper PMC11732987, “Enantioselective OTUD7B fragment discovery through chemoproteomics screening and high-throughput optimisation” (Communications Chemistry, 2025).

Key:
Test in all cases: log2 ratio of Biotin-Ahx-Ub-VS probe labelling (fragment/DMSO); higher = less target engagement (more negative = stronger competition), active = hit call of the paper (q ≤ 0.05, log2 ratio ≤ -1)
Conditions in all cases: compound concentration: 200 uM; treatment time: 3 h
USP42 = target: T1, USP42 (UniProt Q9H9J4)
T1 sequence (whole entry): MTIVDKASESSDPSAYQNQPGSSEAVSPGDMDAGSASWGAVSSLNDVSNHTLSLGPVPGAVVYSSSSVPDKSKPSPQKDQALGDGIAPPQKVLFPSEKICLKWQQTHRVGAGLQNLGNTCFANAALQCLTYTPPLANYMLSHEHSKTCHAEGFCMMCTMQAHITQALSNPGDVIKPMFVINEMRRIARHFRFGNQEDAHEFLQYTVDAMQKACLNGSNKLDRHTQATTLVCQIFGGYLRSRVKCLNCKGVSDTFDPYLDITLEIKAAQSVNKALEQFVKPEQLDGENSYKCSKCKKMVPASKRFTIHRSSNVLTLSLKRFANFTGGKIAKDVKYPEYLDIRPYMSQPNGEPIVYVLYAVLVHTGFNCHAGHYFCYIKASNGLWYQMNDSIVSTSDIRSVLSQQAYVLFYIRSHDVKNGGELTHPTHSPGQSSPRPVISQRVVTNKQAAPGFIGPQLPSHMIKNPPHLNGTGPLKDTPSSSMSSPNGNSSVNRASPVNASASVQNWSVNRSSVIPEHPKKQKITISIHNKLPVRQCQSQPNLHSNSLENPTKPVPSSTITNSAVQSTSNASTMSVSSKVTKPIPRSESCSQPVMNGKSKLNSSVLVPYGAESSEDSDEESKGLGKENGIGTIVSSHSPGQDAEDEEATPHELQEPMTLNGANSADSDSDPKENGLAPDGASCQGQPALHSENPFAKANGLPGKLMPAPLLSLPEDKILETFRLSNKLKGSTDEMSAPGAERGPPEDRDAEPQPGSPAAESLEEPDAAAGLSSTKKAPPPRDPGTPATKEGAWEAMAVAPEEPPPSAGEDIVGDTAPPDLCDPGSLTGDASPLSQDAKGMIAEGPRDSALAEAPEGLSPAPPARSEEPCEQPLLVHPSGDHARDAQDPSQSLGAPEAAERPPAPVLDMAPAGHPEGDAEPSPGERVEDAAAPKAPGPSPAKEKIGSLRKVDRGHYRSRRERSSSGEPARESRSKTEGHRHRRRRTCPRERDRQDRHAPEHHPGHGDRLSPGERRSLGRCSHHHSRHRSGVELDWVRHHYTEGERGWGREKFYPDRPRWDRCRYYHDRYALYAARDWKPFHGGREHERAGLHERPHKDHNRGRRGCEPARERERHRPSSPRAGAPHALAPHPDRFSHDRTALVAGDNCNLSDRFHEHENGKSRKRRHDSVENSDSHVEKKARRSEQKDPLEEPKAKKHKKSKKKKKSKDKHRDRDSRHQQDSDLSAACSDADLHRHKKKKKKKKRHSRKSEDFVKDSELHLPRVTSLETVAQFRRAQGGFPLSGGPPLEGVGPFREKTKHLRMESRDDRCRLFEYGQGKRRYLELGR
Outline: (§1)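 HEK293T lysate, 495 µg per sample in Tris/CHAPS/IGEPAL buffer with protease inhibitors, was treated in triplicate with fragment at 200 µM or vehicle for 3 h and then with Biotin-Ahx-Ub-VS at 0.5 µM final for 1 h. Labelled DUBs were NeutrAvidin-enriched, digested with LysC and trypsin, and run by diaPASEF LC-MS/MS. Spectronaut label-free quantities were global-median-normalised, and values are average log2 fragment/vehicle ratios by unpaired t-test on proteins with ≥2 unique peptides.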

USP46 = USP46 (UniProt P62068)
USP46, sequence (P62068 whole entry): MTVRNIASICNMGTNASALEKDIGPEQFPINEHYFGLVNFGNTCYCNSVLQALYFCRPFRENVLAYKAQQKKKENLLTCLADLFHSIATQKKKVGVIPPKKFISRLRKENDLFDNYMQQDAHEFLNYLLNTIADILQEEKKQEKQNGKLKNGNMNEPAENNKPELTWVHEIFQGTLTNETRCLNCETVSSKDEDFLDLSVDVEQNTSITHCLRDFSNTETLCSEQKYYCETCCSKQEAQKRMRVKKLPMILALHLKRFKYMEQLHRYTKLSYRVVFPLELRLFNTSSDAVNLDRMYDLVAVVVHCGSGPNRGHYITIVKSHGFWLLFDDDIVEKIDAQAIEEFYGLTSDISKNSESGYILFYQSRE
Outline: as §1

USP47 = target: T2, USP47 (UniProt Q96K76)
T2 sequence (whole entry): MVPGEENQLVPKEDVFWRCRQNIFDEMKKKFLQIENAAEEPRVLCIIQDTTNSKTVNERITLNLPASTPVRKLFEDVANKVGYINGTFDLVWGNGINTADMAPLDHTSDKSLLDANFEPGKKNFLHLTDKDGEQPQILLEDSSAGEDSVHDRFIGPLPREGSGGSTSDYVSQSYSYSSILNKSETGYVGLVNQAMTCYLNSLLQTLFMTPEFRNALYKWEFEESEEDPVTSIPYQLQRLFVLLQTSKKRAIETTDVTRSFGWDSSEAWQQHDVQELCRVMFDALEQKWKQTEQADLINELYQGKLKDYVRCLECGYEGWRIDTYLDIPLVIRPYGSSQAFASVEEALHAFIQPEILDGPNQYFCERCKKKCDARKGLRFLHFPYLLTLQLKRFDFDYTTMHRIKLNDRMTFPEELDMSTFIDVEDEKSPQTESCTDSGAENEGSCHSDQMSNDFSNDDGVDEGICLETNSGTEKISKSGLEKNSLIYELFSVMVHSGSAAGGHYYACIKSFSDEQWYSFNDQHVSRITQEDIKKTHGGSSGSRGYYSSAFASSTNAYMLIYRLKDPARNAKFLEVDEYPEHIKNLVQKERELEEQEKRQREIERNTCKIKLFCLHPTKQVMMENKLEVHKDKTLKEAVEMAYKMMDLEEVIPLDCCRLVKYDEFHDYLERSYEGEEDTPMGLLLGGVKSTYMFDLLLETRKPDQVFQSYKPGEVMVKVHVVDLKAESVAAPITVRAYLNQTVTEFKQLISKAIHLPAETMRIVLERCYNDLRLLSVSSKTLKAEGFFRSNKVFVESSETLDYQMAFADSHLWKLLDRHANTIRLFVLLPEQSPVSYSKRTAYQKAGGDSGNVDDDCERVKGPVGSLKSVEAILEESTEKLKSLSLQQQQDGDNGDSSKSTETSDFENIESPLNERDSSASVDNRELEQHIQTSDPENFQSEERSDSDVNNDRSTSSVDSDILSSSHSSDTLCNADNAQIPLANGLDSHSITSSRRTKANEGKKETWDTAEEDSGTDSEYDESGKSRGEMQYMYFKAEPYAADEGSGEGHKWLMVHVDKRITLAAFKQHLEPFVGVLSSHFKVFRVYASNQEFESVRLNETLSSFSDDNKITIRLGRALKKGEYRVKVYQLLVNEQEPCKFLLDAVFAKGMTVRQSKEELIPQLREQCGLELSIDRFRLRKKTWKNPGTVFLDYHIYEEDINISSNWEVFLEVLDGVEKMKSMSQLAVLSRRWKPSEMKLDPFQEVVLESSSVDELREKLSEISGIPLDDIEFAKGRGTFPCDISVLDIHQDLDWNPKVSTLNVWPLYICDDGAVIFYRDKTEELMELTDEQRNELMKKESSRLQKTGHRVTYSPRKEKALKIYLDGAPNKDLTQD
Outline: as §1

USP48 = target: T3, USP48 (UniProt Q86UV5)
T3 sequence (whole entry): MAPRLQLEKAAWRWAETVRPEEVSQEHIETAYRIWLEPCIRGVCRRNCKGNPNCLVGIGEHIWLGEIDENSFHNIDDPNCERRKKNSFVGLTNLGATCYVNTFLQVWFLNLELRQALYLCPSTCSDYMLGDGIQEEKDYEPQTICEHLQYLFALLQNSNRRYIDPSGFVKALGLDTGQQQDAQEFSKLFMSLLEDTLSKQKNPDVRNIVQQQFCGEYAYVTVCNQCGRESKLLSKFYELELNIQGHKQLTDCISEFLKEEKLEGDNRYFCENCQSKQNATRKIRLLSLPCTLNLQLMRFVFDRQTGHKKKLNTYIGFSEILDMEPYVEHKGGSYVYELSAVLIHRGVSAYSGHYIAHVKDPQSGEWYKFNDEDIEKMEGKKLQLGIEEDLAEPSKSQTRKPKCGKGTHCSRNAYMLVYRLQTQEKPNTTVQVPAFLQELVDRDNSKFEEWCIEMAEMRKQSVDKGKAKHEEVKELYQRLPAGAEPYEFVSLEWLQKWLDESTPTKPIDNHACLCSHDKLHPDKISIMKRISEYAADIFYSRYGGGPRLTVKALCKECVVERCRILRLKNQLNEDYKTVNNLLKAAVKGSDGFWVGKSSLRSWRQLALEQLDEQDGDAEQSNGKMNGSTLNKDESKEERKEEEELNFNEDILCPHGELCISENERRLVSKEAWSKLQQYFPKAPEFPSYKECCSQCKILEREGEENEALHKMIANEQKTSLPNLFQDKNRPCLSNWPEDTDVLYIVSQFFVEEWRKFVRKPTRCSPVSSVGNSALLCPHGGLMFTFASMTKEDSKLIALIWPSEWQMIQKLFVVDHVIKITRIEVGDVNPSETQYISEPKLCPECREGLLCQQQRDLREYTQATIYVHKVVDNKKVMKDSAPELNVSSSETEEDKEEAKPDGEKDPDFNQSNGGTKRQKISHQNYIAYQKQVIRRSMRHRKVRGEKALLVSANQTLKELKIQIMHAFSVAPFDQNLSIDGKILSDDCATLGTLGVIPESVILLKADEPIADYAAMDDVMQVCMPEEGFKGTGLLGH
Outline: as §1

USP5 = target: T4, USP5 (UniProt P45974)
T4 sequence (whole entry): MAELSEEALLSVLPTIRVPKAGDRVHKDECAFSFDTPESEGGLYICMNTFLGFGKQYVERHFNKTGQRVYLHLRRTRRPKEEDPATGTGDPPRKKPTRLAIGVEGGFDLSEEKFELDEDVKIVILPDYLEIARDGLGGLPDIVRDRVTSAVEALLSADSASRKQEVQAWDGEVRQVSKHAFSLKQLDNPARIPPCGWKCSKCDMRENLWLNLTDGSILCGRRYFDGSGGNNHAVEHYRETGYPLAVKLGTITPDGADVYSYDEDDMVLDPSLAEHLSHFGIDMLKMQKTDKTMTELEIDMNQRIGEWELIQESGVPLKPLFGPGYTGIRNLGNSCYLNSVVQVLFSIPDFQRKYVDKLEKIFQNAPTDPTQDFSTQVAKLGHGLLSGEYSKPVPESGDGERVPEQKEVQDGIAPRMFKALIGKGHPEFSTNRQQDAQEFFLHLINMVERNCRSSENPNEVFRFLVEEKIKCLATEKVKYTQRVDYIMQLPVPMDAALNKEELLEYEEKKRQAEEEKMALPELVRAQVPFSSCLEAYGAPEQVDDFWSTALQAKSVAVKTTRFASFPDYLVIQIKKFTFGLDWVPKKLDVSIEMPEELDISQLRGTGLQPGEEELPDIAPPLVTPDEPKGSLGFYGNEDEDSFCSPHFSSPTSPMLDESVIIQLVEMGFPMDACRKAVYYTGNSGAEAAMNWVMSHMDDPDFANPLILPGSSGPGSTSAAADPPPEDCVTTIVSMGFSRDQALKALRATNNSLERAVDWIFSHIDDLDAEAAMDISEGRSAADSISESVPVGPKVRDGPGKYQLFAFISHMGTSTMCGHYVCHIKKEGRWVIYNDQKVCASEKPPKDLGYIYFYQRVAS
Outline: as §1

USP54 = USP54 (UniProt Q70EL1)
USP54, sequence (Q70EL1 whole entry): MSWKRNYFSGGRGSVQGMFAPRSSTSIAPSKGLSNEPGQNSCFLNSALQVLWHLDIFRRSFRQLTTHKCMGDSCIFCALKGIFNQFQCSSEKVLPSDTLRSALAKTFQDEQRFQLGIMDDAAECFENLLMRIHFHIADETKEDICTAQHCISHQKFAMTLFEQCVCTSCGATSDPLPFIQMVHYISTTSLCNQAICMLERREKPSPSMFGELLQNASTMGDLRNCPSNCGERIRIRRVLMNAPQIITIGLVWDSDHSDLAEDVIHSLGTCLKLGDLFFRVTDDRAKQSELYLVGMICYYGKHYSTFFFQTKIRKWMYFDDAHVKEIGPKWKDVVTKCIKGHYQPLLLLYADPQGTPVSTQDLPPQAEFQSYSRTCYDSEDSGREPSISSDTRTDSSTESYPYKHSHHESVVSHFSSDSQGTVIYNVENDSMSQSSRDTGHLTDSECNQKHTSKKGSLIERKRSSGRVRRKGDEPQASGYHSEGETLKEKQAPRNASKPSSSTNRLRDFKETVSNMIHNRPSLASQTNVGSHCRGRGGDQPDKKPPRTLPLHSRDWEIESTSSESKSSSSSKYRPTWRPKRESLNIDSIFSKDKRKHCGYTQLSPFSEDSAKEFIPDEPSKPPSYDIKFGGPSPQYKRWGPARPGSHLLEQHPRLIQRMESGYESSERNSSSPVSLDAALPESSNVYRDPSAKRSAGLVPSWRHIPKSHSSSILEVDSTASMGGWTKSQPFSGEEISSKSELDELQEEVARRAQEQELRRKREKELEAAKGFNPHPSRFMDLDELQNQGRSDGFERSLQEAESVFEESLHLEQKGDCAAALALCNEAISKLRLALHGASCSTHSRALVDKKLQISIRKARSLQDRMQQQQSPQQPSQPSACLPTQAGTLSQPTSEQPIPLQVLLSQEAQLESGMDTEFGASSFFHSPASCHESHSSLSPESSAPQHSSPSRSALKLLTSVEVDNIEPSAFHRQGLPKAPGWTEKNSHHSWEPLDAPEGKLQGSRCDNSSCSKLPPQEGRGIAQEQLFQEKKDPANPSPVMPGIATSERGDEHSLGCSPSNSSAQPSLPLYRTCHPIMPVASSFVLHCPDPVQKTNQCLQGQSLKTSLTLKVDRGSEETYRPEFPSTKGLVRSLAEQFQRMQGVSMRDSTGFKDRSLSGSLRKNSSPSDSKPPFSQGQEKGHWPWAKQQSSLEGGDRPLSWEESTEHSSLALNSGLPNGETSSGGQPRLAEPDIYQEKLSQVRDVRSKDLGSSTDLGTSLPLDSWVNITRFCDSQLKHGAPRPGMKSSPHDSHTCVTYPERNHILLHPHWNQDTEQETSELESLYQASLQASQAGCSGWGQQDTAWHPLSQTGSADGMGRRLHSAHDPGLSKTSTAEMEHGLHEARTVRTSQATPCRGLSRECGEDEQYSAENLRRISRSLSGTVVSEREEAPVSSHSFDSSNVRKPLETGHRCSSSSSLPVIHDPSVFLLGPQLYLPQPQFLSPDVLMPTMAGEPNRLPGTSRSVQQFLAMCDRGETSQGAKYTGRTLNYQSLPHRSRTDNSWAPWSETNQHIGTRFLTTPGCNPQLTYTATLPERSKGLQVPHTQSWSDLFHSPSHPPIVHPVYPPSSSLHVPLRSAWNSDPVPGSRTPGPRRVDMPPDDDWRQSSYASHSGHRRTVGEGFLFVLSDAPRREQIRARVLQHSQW
Outline: as §1

USP7 = USP7 (UniProt Q93009)
USP7, sequence (Q93009 whole entry, looked up): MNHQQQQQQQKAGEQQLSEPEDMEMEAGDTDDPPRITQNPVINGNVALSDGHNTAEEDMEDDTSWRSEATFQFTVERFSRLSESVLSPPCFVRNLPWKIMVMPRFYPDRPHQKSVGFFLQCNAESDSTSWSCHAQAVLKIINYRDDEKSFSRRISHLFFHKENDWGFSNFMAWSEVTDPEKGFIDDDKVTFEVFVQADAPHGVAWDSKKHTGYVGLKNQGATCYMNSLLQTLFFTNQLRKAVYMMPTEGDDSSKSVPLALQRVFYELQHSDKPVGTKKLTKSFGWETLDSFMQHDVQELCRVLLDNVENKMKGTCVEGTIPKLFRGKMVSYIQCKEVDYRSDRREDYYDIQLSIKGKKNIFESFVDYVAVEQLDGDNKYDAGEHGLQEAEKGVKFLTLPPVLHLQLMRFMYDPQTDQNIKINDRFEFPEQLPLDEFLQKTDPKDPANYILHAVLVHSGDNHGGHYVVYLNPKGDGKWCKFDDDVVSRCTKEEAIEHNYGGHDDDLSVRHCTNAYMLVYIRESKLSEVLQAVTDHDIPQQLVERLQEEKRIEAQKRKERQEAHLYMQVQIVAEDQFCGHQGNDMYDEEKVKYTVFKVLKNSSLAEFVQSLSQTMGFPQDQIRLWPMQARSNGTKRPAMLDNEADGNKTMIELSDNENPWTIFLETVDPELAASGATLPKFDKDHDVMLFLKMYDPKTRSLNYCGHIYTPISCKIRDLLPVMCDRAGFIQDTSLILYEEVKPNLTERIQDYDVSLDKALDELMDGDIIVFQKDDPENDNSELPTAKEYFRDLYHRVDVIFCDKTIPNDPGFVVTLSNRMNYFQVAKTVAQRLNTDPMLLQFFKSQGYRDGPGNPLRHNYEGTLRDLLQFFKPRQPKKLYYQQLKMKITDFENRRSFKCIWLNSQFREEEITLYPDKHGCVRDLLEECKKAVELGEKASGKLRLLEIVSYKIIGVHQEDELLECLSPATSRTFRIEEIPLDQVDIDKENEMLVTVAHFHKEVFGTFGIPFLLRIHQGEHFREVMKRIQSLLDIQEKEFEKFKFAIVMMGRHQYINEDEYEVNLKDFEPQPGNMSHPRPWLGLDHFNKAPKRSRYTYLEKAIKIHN
Outline: as §1

USP8 = target: T5, USP8 (UniProt P40818)
T5 sequence (whole entry): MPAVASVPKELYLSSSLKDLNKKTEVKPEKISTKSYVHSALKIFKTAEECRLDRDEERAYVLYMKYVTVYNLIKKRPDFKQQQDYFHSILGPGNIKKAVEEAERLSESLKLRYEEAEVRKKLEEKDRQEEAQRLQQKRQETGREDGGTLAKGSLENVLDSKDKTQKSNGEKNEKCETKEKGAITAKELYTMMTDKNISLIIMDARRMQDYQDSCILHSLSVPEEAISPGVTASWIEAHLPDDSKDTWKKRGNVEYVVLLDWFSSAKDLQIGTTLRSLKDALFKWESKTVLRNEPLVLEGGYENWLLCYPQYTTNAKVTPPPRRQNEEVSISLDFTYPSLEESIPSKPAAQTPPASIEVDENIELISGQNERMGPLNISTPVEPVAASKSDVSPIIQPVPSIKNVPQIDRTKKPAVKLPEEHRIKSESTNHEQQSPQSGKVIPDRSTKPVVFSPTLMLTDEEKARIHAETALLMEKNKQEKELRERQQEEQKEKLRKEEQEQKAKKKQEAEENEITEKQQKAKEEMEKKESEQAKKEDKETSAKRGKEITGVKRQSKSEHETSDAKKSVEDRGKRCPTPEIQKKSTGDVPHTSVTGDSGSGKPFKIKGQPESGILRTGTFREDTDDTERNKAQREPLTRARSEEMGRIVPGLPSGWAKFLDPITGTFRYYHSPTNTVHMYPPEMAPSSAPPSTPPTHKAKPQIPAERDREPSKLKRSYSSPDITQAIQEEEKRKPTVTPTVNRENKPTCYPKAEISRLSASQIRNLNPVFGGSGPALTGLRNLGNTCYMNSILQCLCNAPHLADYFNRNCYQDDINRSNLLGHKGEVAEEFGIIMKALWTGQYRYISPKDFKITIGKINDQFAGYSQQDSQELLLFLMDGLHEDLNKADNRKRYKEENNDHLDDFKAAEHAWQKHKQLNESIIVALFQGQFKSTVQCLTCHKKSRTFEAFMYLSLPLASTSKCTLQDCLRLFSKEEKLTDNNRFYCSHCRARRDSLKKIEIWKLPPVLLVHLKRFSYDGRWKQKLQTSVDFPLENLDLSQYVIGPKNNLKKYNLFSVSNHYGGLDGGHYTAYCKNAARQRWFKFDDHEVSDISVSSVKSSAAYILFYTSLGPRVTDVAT
Outline: as §1

USP9X = USP9X (UniProt Q93008)
Outline: as §1

UniProt O00487 = target: UniProt O00487
UniProt O00487, sequence (O00487 whole entry): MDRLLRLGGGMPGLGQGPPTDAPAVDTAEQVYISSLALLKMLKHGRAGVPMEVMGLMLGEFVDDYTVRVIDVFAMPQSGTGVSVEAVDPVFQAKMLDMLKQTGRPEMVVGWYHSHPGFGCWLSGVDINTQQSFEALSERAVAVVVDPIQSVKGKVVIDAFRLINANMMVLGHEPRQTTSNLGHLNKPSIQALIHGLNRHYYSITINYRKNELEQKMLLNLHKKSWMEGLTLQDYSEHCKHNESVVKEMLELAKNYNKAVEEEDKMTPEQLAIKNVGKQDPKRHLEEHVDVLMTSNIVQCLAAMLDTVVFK
Outline: as §1

Measured: log2 ratio of Biotin-Ahx-Ub-VS probe labelling

CN1c2ccccc2C(NC(=O)CCl)CS1(=O)=O (stereo not given)
inactive: USP42 -0.0975 | USP46 0.0351 | USP47 -0.132 | USP48 -0.464 | USP5 0.146 | USP54 0.66 | USP7 -0.369 | USP8 -0.341 | USP9X -0.252 | UniProt O00487 -0.206
